# Experimental data as given in PubChem BioAssay (NCI).
# Compounds without any hit were thinned out: in the full panel of roughly 79,000, 15% have a hit. A number with no mark means an inactive call. Active and inactive are the calls of the source. Cut-off read from the data, not from the text of the source: active = growth inhibition above about 70%; inactive = the rest.
# How the values were obtained:
# [1] = NCI Yeast Anticancer Drug Screen. Data for the rad50 strain (AID 155);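 note: 0% = growth of vehicle-only cultures of the same strain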; conditions: S. cerevisiae rad50 strain growth inhibition, stronger effect = higher value
# Procedure, shortened: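 Genetically altered yeast (DNA repair pathway); compound treatment; growth inhibition vs vehicle ctrl.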
# [2] = NCI Yeast Anticancer Drug Screen. Data for the mec2-1 strain (AID 157); conditions: S. cerevisiae mec2-1 strain, stronger effect = higher value
# Procedure, shortened: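 Mutant yeast (mec2-1) grown with compound; growth inhibition relative to vehicle control reported.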
# [3] = NCI Yeast Anticancer Drug Screen. Data for the sgs1 mgt1 strain (AID 161);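 note: 0% = growth of cultures given vehicle only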; conditions: S. cerevisiae sgs1 mgt1 strain, stronger effect = higher value
# Procedure, shortened: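 Percent growth inhibition was derived by comparing compound-exposed mutant yeast with vehicle-exposed cultures. The strain carries alterations in DNA damage repair.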
# [4] = NCI Yeast Anticancer Drug Screen. Data for the cln2 rad14 strain (AID 165);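 note: 0% = growth equal to vehicle treated cultures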; conditions: S. cerevisiae cln2 rad14 strain, stronger effect = higher value
# Procedure, shortened: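 Readout is yeast growth inhibition versus vehicle-treated controls, using a strain with cln2 and rad14 alterations exposed to compound.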
# [5] = NCI Yeast Anticancer Drug Screen. Data for the bub3 strain (AID 167); conditions: S. cerevisiae bub3 mutant strain, stronger effect = higher value
# Procedure, shortened: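 Yeast carrying a defined mutation is treated with each compound, and growth is compared with that of vehicle-exposed cells to give inhibition.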
# [6] = NCI Yeast Anticancer Drug Screen. Data for the mlh1 rad18 strain (AID 175); conditions: S. cerevisiae mlh1 rad18 strain growth inhibition, stronger effect = higher value
# Procedure, shortened: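 Genetically defined yeast (DNA repair-deficient) exposed to compounds; growth inhibition determined relative to vehicle.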
# [7] = at 5.0 µM (retest, dose inferred, filed as 0.5)
# [8] = at 50.0 µM (retest, dose inferred, filed as 5.0)
Structure (SMILES),"growth inhibition [1, 7]","growth inhibition [1, 8]",growth inhibition ([1]; at 50.0 µM),"growth inhibition [2, 7]","growth inhibition [2, 8]",growth inhibition ([2]; at 50.0 µM),"growth inhibition [3, 7]","growth inhibition [3, 8]",growth inhibition ([3]; at 50.0 µM),"growth inhibition [4, 7]","growth inhibition [4, 8]",growth inhibition ([4]; at 50.0 µM),"growth inhibition [5, 7]","growth inhibition [5, 8]",growth inhibition ([5]; at 50.0 µM),"growth inhibition [6, 7]","growth inhibition [6, 8]",growth inhibition ([6]; at 50.0 µM)
COc1c2c3c(ccnc3c3ccccc13)C(=O)N2C,29%,84% (active),83% (active),15%,72% (active),71.3% (active),19%,75% (active),77.7% (active),-3%,52%,61%,0%,72% (active),75.6% (active),17%,76% (active),75% (active)
CN1C/C(=C\c2ccccc2)C(=O)C(c2ccccc2)C1 (configuration not stated),-1%,94% (active),1.9%,0%,95% (active),19.9%,0%,96% (active),28.8%,1%,94% (active),-20.6%,-7%,95% (active),77.2% (active),-1%,95% (active),31.4%
O=C(c1ccc(F)cc1)c1ccc(Cl)cc1Cl,96% (active),98% (active),97% (active),100% (active),99% (active),98.7% (active),100% (active),99% (active),93.5% (active),99% (active),100% (active),98.2% (active),99% (active),100% (active),98.9% (active),99% (active),99% (active),99.2% (active)
COC(=O)c1ccccc1CC1Cc2cccc(C)c2C1=O (configuration not stated),-2%,28%,65.2%,-3%,47%,51%,14%,64%,67.6%,-2%,11%,24.4%,5%,80% (active),79.7% (active),1%,40%,76% (active)
O=C(/C=C/c1ccccc1)CCN1CCC2CCC(C2)C1 (configuration not stated),2%,55%,62.9%,9%,82% (active),93% (active),15%,54%,76.1% (active),11%,58%,27.6%,3%,79% (active),46.9%,8%,81% (active),79.5% (active)
Cc1cc(Cc2ccc(Cl)cc2)ccc1O,0%,99% (active),56.4%,-8%,99% (active),46.1%,2%,99% (active),99.2% (active),-13%,99% (active),51.9%,-19%,99% (active),56.4%,6%,99% (active),47.9%
COc1ccc2c(c1)CC[C@@H]1[C@@H]2CC[C@]2(C)/C(=N/OCCN3CCCC3)CC[C@@H]12,95% (active),99% (active),89.5% (active),38%,99% (active),91.8% (active),24%,96% (active),92.1% (active),46%,98% (active),89.7% (active),49%,97% (active),91.1% (active),39%,99% (active),91.1% (active)
Brc1c2nc3ccccc3nc2n2ccc3ccccc3c12,-37%,59%,47.8%,-11%,86% (active),43%,-18%,78% (active),54.5%,-14%,83% (active),44.1%,-37%,83% (active),21%,-38%,69%,59.5%
CCCCCCCCCCCCCCCCCCSSCCCCCCCCCCCCCCCCCC,1%,-3%,36.1%,1%,4%,14.9%,-3%,-3%,-0.8%,-4%,4%,80.9% (active),2%,1%,15.6%,-3%,-7%,-16.1%
N#CC(CC(Br)CBr)(c1ccccc1)c1ccccc1 (configuration not stated),8%,11%,45.9%,8%,24%,40.1%,11%,29%,56%,10%,-2%,36.2%,9%,11%,33.3%,16%,51%,75.5% (active)
CCCCCN(CCCCC)C(=S)Nc1ccccc1,-36%,67%,84.9% (active),-5%,85% (active),80.5% (active),-19%,83% (active),77% (active),-22%,74% (active),80.9% (active),1%,94% (active),87.8% (active),-4%,90% (active),89.4% (active)
Cc1cc(Cl)nc2ccc(Cc3ccc4nc(Cl)cc(C)c4c3)cc12,4%,27%,15.1%,15%,5%,2.45%,7%,7%,-19.6%,3%,13%,15.4%,8%,13%,23.4%,0%,12%,37.8%
O=C(COc1ccc2ccccc2c1)NC1c2ccccc2Oc2ccccc21,77% (active),93% (active),74.2% (active),91% (active),97% (active),17.4%,95% (active),97% (active),69.3%,98% (active),94% (active),12%,92% (active),96% (active),15.6%,82% (active),96% (active),63%
CC1OC(c2ccc3c(c2)OCO3)OC1C (configuration not stated),1%,0%,-21.6%,-4%,-7%,20.1%,-4%,-5%,24.6%,0%,-2%,70.7% (active),-8%,-23%,25%,2%,0%,64.7%
CCCCCCC(=O)Nc1ccc(OC(=O)CCCCCC)c(=O)cc1,8%,99% (active),98.8% (active),36%,100% (active),99.2% (active),33%,99% (active),99.3% (active),-14%,99% (active),98% (active),15%,99% (active),99.2% (active),26%,99% (active),98.5% (active)
c1ccc2c(c1)ccc1c[n+]3c4ccccc4ccc3n12,62%,94% (active),73.6% (active),28%,88% (active),85.5% (active),34%,82% (active),68%,57%,91% (active),87% (active),55%,93% (active),73.4% (active),56%,91% (active),83.2% (active)
Nc1nnc2nc(CC(=O)c3ccccc3)/c(=C/C(=O)c3ccccc3)n12,-21%,-10%,-14.1%,-11%,-20%,9.4%,-23%,-6%,1.05%,-17%,-16%,28.6%,5%,-5%,-4.95%,-21%,-9%,-0.3%
CCN(CC)CCCCNc1ccc(Cl)cc1,-2%,12%,38.2%,1%,-2%,39.1%,-2%,18%,53.9%,2%,-3%,-9.2%,-1%,10%,44.5%,-7%,8%,71.6% (active)
Cc1ccc(S(=O)(=O)C(Br)CC(=O)c2ccccc2)cc1 (configuration not stated),64%,96% (active),99% (active),67%,97% (active),99.8% (active),67%,97% (active),99.7% (active),90% (active),96% (active),99.5% (active),59%,97% (active),99.7% (active),63%,97% (active),99.3% (active)
